Assay results taken from article PMC10726135, “HNF4α isoforms regulate the circadian balance between carbohydrate and lipid metabolism in the liver”.
Over roughly 18,000 sequences, “log2 normalized intensity” has its median near 0.36; the highest 2% begin near 7.3. For the sample, the highest values were picked, then their nearest neighbours and some sequences at random.

Each sequence was assayed against T1, HNF4alpha8 (COS-7 nuclear extract) (Homo sapiens, UniProt P41235-5 1-452) (assay: protein-binding microarray; COS-7 nuclear extract on double-stranded Agilent 4x180k PBM; binding buffer, salt, pH and temperature not given in the material; high values mean tight binding). Settings: chain copies: 2; label: 3' end of strand 1 on the slide; dsDNA, one strand shown.
T1 sequence: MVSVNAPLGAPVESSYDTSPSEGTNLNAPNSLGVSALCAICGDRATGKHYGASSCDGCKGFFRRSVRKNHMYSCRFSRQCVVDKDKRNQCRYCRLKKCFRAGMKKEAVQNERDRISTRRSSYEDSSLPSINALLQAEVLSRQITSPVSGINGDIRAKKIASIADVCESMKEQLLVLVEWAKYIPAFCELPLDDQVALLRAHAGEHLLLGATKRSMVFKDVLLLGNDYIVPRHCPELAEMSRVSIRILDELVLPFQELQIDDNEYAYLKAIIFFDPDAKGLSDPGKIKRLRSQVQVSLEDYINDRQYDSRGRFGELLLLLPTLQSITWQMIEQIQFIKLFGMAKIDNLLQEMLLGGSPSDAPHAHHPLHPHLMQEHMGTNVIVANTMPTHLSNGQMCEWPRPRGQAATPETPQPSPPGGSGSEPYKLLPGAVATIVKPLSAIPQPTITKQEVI
Outline: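 Binding signal is the background-corrected, normalized gProcessedSignal calculated by Agilent software. It was measured by applying nuclear extracts of COS-7 cells transiently transfected with a human HNF4α isoform expression vector to a custom Agilent SurePrint G3 4x180k array of ~44,000 double-stranded ~60-nt test sequences in quadruplicate, then imaging bound HNF4α on an Agilent G2565CA scanner at 2-µm resolution.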

Sequence | binding signal [log2 normalized intensity]
ATGCTTCAAATATTTGGATAATGTGCCCTTGCCTAGGGAGATTAGAGTATCGGTCGA | 3.92
GTGTCAACATGGACTTTGTTGTTTGCCTCTGCCTAGGGAGATTAGAGTATCGGTCGA | 4.08
TGCACTTTGACCGCTCATTTGATCCTCACAGCCTAGGGAGATTAGAGTATCGGTCGA | 4.61
ATTCTTTGCCATGACCTTTGAAGCCCAGAAGCCTAGGGAGATTAGAGTATCGGTCGA | 5.57
GCCAAGGGCAGTGTTTGCCCAGCTTGAATCGCCTAGGGAGATTAGAGTATCGGTCGA | -0.771
AACAAAGGTCGGTGGTATGTGTGTGCTTTAGCCTAGGGAGATTAGAGTATCGGTCGA | 2.2
TTTATAATCCTAGCTTGGTTTTTCTGGGACGCCTAGGGAGATTAGAGTATCGGTCGA | 0.942
CCGGACATGGAGAGGTGAGACACGTGTGCCGCCTAGGGAGATTAGAGTATCGGTCGA | -0.118
AATCAAACTGAACTTTGAAACAAGCCCATCGCCTAGGGAGATTAGAGTATCGGTCGA | 3.87
CCTGAGCCTGGACCTTGGAATGTCAAGATTGCCTAGGGAGATTAGAGTATCGGTCGA | 3.05
GAATGGCCAGAGTTCCTGTGCAAGCCCCTGGCCTAGGGAGATTAGAGTATCGGTCGA | -0.986
TTGCTTAAGCATAGCAAAAGTGACCTTTGCGCCTAGGGAGATTAGAGTATCGGTCGA | 9.23
TACAGGCGTGAGCCACCGCGCCCCGCCCCCGCCTAGGGAGATTAGAGTATCGGTCGA | 6.17
ATCTCAGCTCACTGTAACCTTTGCCCCCCTGCCTAGGGAGATTAGAGTATCGGTCGA | 9.22
TTGAATTCCTTCTTCTTCTGGGGACTTCGGGCCTAGGGAGATTAGAGTATCGGTCGA | 2.16
AGGTCATGCATAGAAGTATGTCTGGGATTTGCCTAGGGAGATTAGAGTATCGGTCGA | 0.935
AGATTCTGCAAACCTATTAATATATTCATAGCCTAGGGAGATTAGAGTATCGGTCGA | -0.929
GTACTTAAAAATGCCTTTCATCTTTGAGAAGCCTAGGGAGATTAGAGTATCGGTCGA | 0.583
GACCAGTCTGCCTGACTCCAGAGTCCAAACGCCTAGGGAGATTAGAGTATCGGTCGA | 4.23
CTTTGGCCAAGGGCAGTGTTTGCCCAGCTTGCCTAGGGAGATTAGAGTATCGGTCGA | 0.731
TCCTCTATCTTCAAAGCCAGCAACGGTGAGGCCTAGGGAGATTAGAGTATCGGTCGA | 0.0395

Sequence | binding signal [log2 normalized intensity]
AATGACCTTTGTCCAGCTGTGCCGAGCCTGGCCTAGGGAGATTAGAGTATCGGTCGA | 4.91
CTAATGGAGAGGATGGGGACAAAGGTCAAGGCCTAGGGAGATTAGAGTATCGGTCGA | 8.12
TGTCTCCAGAAATCAACCTTTGATCGTTTGGCCTAGGGAGATTAGAGTATCGGTCGA | 6.77
CTGCCCAGACCTTATCTTGCATTTCTTCAGGCCTAGGGAGATTAGAGTATCGGTCGA | 0.246
CCCTGGTCTCTCTTACCCAACCAAAAACAAGCCTAGGGAGATTAGAGTATCGGTCGA | 3.38
CTCACCAGTGGGCCCAGAGCACAACCTTTGGCCTAGGGAGATTAGAGTATCGGTCGA | 1.42
TTGCCCCTTTGACCCTCGGGCCTCCCTAGAGCCTAGGGAGATTAGAGTATCGGTCGA | 4.81
ATAGCAAAAGTGACCTTTGCTCCAGTTCCCGCCTAGGGAGATTAGAGTATCGGTCGA | 8.52
TCTTGACCAGGCAAGCTTGACCTTTGATCCGCCTAGGGAGATTAGAGTATCGGTCGA | 10
CATTGACTTTGCCTTTTGGCTAAAGTCCAAGCCTAGGGAGATTAGAGTATCGGTCGA | 4.75
AGAAAACACAGAGATCTGATCAAAGGTCATGCCTAGGGAGATTAGAGTATCGGTCGA | 6.61
GTCAAAACTTTGTTTGAGTTCCAAAGTCCAGCCTAGGGAGATTAGAGTATCGGTCGA | 7.18
ATTTATCAAGATGAACTTTGACCCACCTACGCCTAGGGAGATTAGAGTATCGGTCGA | 8.8
CGCCGGGCGCCGCTCTGAGTGACCTTTCACGCCTAGGGAGATTAGAGTATCGGTCGA | 5.71
GTGTTGACCTCTGGACCTCATCTTCCTCCCGCCTAGGGAGATTAGAGTATCGGTCGA | 5.2
CTTTGTTTACTTAACCTTTGATCATATGCAGCCTAGGGAGATTAGAGTATCGGTCGA | 5.75
TATGACCTTTGCTTTTCAAGATTTTACCTAGCCTAGGGAGATTAGAGTATCGGTCGA | 2.72
GGCCAGATAAAGCAGGTTGTACCTTGACCCGCCTAGGGAGATTAGAGTATCGGTCGA | 9.73
AAAAGGATGCTAGGTTTGTGAGTCCAAAGGGCCTAGGGAGATTAGAGTATCGGTCGA | 5.08
CTTTATCCTACAAGGGAGATAAACTTTATCGCCTAGGGAGATTAGAGTATCGGTCGA | 0.672
GTTGACCTTTAGTCTCTAGCCCCGCCCAGAGCCTAGGGAGATTAGAGTATCGGTCGA | 5.33

Sequence | binding signal [log2 normalized intensity]
TTCAGAAGACTTCCTGGCCTCTCTGCAAATGCCTAGGGAGATTAGAGTATCGGTCGA | -0.39
AAACGCTGAAGTCTCAAAGTTCACCACTTTGCCTAGGGAGATTAGAGTATCGGTCGA | 3.3
TCCTGAGTGATTGTAGTGTCATTGTTATTTGCCTAGGGAGATTAGAGTATCGGTCGA | 1.98
ATTCTCACCACTAGGAAACTGACCTTTGCTGCCTAGGGAGATTAGAGTATCGGTCGA | 6.07
TGGACCATTGCTGACCTTGCCTCTGTGCTCGCCTAGGGAGATTAGAGTATCGGTCGA | 1.8
GAATTTGGACTTTGCACTAAAAGCCATGAGGCCTAGGGAGATTAGAGTATCGGTCGA | 6.28
TTTTTGAGATGGAATCTTGCCCTGTCGCCCGCCTAGGGAGATTAGAGTATCGGTCGA | 3.19
CTCTTTTACTGTACTTCTTTAGGACTGCTCGCCTAGGGAGATTAGAGTATCGGTCGA | 1.37
GAATTCTTGACTTTGGACTTTCAAAAGTTAGCCTAGGGAGATTAGAGTATCGGTCGA | 5.14
TTACAGTGTGAATCTCCAACAAGGCAGGAGGCCTAGGGAGATTAGAGTATCGGTCGA | -0.531
TCTTGTGGTAATCTCTTTTGTGTTAGAGGGGCCTAGGGAGATTAGAGTATCGGTCGA | 1.02
TCTTCCTTTCTATCAGCTCTCCGTGGACTTGCCTAGGGAGATTAGAGTATCGGTCGA | 3.52
GTGACCTTTGCTCCAGTTCCCAATAAGTTGGCCTAGGGAGATTAGAGTATCGGTCGA | 5.13
AAATACCCTCTTTAGGGTAGCCTGGGTTAAGCCTAGGGAGATTAGAGTATCGGTCGA | 0.844
TACTTTGCTTCCAAGTTATGCAGACCTTTGGCCTAGGGAGATTAGAGTATCGGTCGA | 2.66
TTGGACTCTGCCACTGGTTTGCACACACCAGCCTAGGGAGATTAGAGTATCGGTCGA | 1.94
TCTTTAGGCCAAACAAAAATATGGACTTTGGCCTAGGGAGATTAGAGTATCGGTCGA | 6.57
AGGCAGTCTGTTGACCTTTGGCCAAGGGCAGCCTAGGGAGATTAGAGTATCGGTCGA | 8.19
CAGTTTGGACTTTGATCCTGATGACTGCAGGCCTAGGGAGATTAGAGTATCGGTCGA | 8.17
AAGGTCAGCAAGCCTGGAGTTCTGATGTTCGCCTAGGGAGATTAGAGTATCGGTCGA | 0.91
GGATAATGATAAAGAGATTGGACTTTGGCCGCCTAGGGAGATTAGAGTATCGGTCGA | 9.44
